Data on 174 sequences can be found in PMC6212790, “How bacterial xenogeneic silencer rok distinguishes foreign from self DNA in its resident genome”.

In all, about 33,000 sequences were measured (“e-score”: median about -0.037, highest 2% from about 0.34 on). Many of the other results were omitted from the sample, so the highest values are more common in it than they were.

The test deals with T1, GST-Rok (full length) (Bacillus subtilis subsp. subtilis str. …, UniProt O34857 1-191).
T1 sequence: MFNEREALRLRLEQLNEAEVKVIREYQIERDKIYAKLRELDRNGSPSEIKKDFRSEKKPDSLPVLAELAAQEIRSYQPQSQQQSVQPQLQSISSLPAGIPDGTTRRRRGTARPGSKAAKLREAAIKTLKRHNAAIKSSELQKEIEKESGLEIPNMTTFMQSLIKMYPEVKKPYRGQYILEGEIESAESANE
Briefly: protein binding microarray; Rok is a gene silencer of Bacillus subtilis; high values mean tight binding. The settings on record: protein: recombinant; tags: GST (pTH5325, pDEST15-Magic modified); dsDNA, one strand shown. An outline of the steps: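 Every oligonucleotide joins a 25-mer constant primer to a 35-mer variable part drawn from a de Bruijn sequence of order 10, so each non-palindromic 8-mer appears at least 32 times and each palindromic 8-mer 16 times. The preference for every 8-mer is reported as a unitless, rank-based enrichment score (E-score). This score spans 0.5 for the most favored 8-mer to −0.5 for the most disfavored.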
For AGAACTAC, the binding signal is 0.327 E-score.

GAAACTAA: the binding signal is 0.244 E-score.

Regarding CGTGCCTA, the binding signal was -0.0621 E-score.

Consider GCATACTA, for which the binding signal is 0.325 E-score.

Consider TTGTACAA, for which the binding signal is 0.387 E-score.

Turning to GAATGGGA, the binding signal was -0.15 E-score.

GATCTGAA: the binding signal was found to be -0.0373 E-score.

Regarding ACATATAT, the binding signal stood at 0.378 E-score.

For the sequence AACGGCTG, the binding signal was 0.0377 E-score.

For the sequence AAATCCAT, the binding signal is 0.193 E-score.

With ACTGATAA, the binding signal amounted to 0.273 E-score.

In the case of CGAAAGGC, the binding signal was found to be -0.183 E-score.

As for ATACCTAC, the binding signal was 0.351 E-score.

On to ACTATATG, for which the binding signal came out at 0.267 E-score.

For the sequence ATAGTAAA, the binding signal is 0.397 E-score.

On to ACGTATAT, for which the binding signal amounted to 0.365 E-score.

For the sequence CTTATTTA, the binding signal was 0.148 E-score.

With CCTAGTAA, the binding signal was determined as 0.256 E-score.

Turning to AAATACAT, the binding signal came out at 0.348 E-score.

Take GTAATCTA: the binding signal was 0.245 E-score.

ACCGATAT: the binding signal was 0.338 E-score.

ATTAGTAA: the binding signal is 0.314 E-score.

For AAAGCCGG, the binding signal was -0.147 E-score.

GTAATACA: the binding signal was 0.247 E-score.

Regarding TACTTATA, the binding signal was 0.321 E-score.

In the case of ATATACAG, the binding signal came to 0.282 E-score.

For GTACTACA, the binding signal is 0.314 E-score.

With CTAATATC, the binding signal was 0.255 E-score.

For CGAGTTAG, the binding signal was 0.0866 E-score.

In the case of ATCTACTC, the binding signal was 0.251 E-score.

Take CGATACTA: the binding signal was found to be 0.328 E-score.

Regarding CGCTATCA, the binding signal worked out at 0.0965 E-score.

Turning to CAAGTTGC, the binding signal was found to be -0.00109 E-score.

With GCTACAGC, the binding signal was 0.0848 E-score.

For the sequence GTTTCCAA, the binding signal was 0.0167 E-score.

Regarding AGAAGGAC, the binding signal was found to be -0.175 E-score.

AATTACCG: the binding signal turned out to be 0.32 E-score.

With ACGTATCA, the binding signal worked out at 0.0936 E-score.

Turning to CTAAACTC, the binding signal was 0.235 E-score.

Consider GAACAACA, for which the binding signal was determined as -0.0557 E-score.

As for ATATATTC, the binding signal turned out to be 0.34 E-score.

For AGTCGGAC, the binding signal came to -0.171 E-score.

With AGTGACAG, the binding signal amounted to -0.0878 E-score.

Take ACGTTGGA: the binding signal was found to be -0.0982 E-score.

As to CTACTAAC, the binding signal was 0.324 E-score.

In the case of ATGTACAA, the binding signal was determined as 0.311 E-score.

With ATACATAG, the binding signal amounted to 0.391 E-score.

For the sequence CCACTGCC, the binding signal came to -0.199 E-score.

As for TATAGATA, the binding signal amounted to 0.384 E-score.

Consider AAATCTAC, for which the binding signal was determined as 0.398 E-score.

For the sequence GAAAATAA, the binding signal was 0.145 E-score.

With CTATCTAC, the binding signal is 0.433 E-score.

On to CTATATAG, for which the binding signal came out at 0.402 E-score.

Consider AGCAGCAG, for which the binding signal turned out to be -0.124 E-score.

Turning to GTAGCTAC, the binding signal came to 0.436 E-score.

For the sequence CGCGCATA, the binding signal turned out to be 0.139 E-score.

Take TAGTACTA: the binding signal is 0.44 E-score.

In the case of ACTAGACA, the binding signal was determined as 0.054 E-score.

As to AAGTGGTA, the binding signal is 0.348 E-score.

Regarding AGGCCGTA, the binding signal stood at -0.152 E-score.

As for CACTACCG, the binding signal came to 0.0654 E-score.

Regarding AGTTCGTC, the binding signal was determined as 0.0184 E-score.

Take GACTACCA: the binding signal came to 0.095 E-score.

For AACTACAT, the binding signal came out at 0.419 E-score.

For the sequence GTAGTAGA, the binding signal turned out to be 0.33 E-score.

For GAGTTTCA, the binding signal was -0.16 E-score.

GACTTCTA: the binding signal stood at 0.0634 E-score.

Take GTCCGCAA: the binding signal was -0.0703 E-score.

ATATAGGA: the binding signal is 0.195 E-score.

For the sequence GTAACTAA, the binding signal is 0.304 E-score.

Regarding CCATATTA, the binding signal turned out to be 0.165 E-score.

On to ATTTTATA, for which the binding signal was 0.41 E-score.

Take AACTATCA: the binding signal was determined as 0.417 E-score.

In the case of AACTAGAA, the binding signal worked out at 0.395 E-score.

Take ATACTGTA: the binding signal stood at 0.34 E-score.

Regarding CTAGATAC, the binding signal was 0.22 E-score.

Regarding CTATGTAC, the binding signal worked out at 0.186 E-score.

Turning to CGCTGAGC, the binding signal amounted to -0.0254 E-score.

With AGCTAGTA, the binding signal is 0.373 E-score.

For the sequence ATAATGTC, the binding signal amounted to 0.175 E-score.

Regarding CCGCTGAC, the binding signal came to -0.15 E-score.

On to CTACTAGA, for which the binding signal amounted to 0.32 E-score.

In the case of ATTATACC, the binding signal stood at 0.269 E-score.

For the sequence AGACTAGA, the binding signal was found to be 0.173 E-score.

Take ATTATACA: the binding signal turned out to be 0.363 E-score.

As to GAAGCTAC, the binding signal amounted to 0.323 E-score.

For the sequence CGCCTTCA, the binding signal was 0.0118 E-score.

Consider CCCAGTAG, for which the binding signal worked out at 0.151 E-score.

For TAGCTAAA, the binding signal was 0.214 E-score.

For AAATTATG, the binding signal was 0.215 E-score.

Turning to GAATTCTC, the binding signal turned out to be -0.0203 E-score.

Regarding CCCGATAC, the binding signal was 0.00567 E-score.

For the sequence AGATCTAG, the binding signal is 0.167 E-score.

In the case of GTAGAAAC, the binding signal worked out at 0.427 E-score.

Regarding ATATAGAG, the binding signal was found to be 0.208 E-score.

Take CCCAAACC: the binding signal worked out at -0.181 E-score.

As to GTCCTGTA, the binding signal stood at -0.0798 E-score.

As to AGTCTGAC, the binding signal worked out at -0.198 E-score.

GTAGTAAC: the binding signal is 0.321 E-score.

As to ACTGGACG, the binding signal worked out at 0.057 E-score.

Regarding GTTAAGTA, the binding signal is 0.191 E-score.

As for ATTCTATA, the binding signal came out at 0.247 E-score.

In the case of GGTAAAAC, the binding signal was 0.192 E-score.

Turning to GTTAACTA, the binding signal was determined as 0.359 E-score.

GTAAGCAA: the binding signal is 0.0243 E-score.

Consider AGTAGCTG, for which the binding signal amounted to 0.204 E-score.

As for ATTTTGCC, the binding signal came out at 0.0261 E-score.

As to GTAATTAA, the binding signal stood at 0.181 E-score.

Consider CTACAACA, for which the binding signal was 0.343 E-score.

As to AGGTAGAT, the binding signal amounted to 0.359 E-score.

In the case of AGAGACTA, the binding signal is 0.093 E-score.

In the case of AGGTCACT, the binding signal is -0.137 E-score.

For the sequence ATACCGAC, the binding signal amounted to 0.0836 E-score.

In the case of TAAATATA, the binding signal worked out at 0.394 E-score.

As for ACGTATAC, the binding signal is 0.232 E-score.

For ACGCGGCA, the binding signal is -0.129 E-score.

As for TCCAGAAA, the binding signal is -0.00865 E-score.

ATTCTACC: the binding signal stood at 0.442 E-score.

For AAAACTAG, the binding signal turned out to be 0.334 E-score.

Regarding ACGAAACA, the binding signal came out at 0.0691 E-score.

As for AACCGGTA, the binding signal is 0.274 E-score.

For the sequence GATAGTAC, the binding signal was 0.18 E-score.

Turning to GTAGAGAA, the binding signal was 0.189 E-score.

Consider TATAACGA, for which the binding signal was 0.245 E-score.

Turning to CATAGGCA, the binding signal was 0.0952 E-score.

Regarding ACCGAGCG, the binding signal turned out to be -0.175 E-score.

In the case of GTATACCA, the binding signal came to 0.311 E-score.

In the case of GTTAGAAC, the binding signal was 0.0808 E-score.

For the sequence CCTACTTC, the binding signal was 0.211 E-score.

Regarding GAAATAAA, the binding signal is 0.221 E-score.

Take ACTAGCGG: the binding signal is 0.188 E-score.

Turning to GAATGGAC, the binding signal amounted to -0.0766 E-score.

Take GAACCGAC: the binding signal came to -0.0645 E-score.

As to GGTATTCA, the binding signal was -0.0162 E-score.

For AACACCGT, the binding signal came to 0.146 E-score.

Turning to TCACTACA, the binding signal is 0.0227 E-score.

For AGTACTAA, the binding signal was 0.357 E-score.

As to GATATACA, the binding signal was 0.25 E-score.

With ACAGGAGT, the binding signal turned out to be 0.0409 E-score.

Turning to CCTAACTA, the binding signal is 0.26 E-score.

Consider GGACTATA, for which the binding signal came out at 0.0812 E-score.

As for AGTAGATA, the binding signal is 0.442 E-score.

Take GGTATAAA: the binding signal turned out to be 0.383 E-score.

With CTACATTA, the binding signal came out at 0.355 E-score.

With CTTCTTTC, the binding signal was found to be 0.0125 E-score.

On to CATACTAC, for which the binding signal amounted to 0.376 E-score.

For the sequence ATAGAAAT, the binding signal amounted to 0.337 E-score.

On to AGAGGACT, for which the binding signal was -0.176 E-score.

In the case of AGTTACGA, the binding signal was 0.167 E-score.

For ACGACATG, the binding signal was 0.136 E-score.

Regarding ACATATTA, the binding signal worked out at 0.345 E-score.

Consider GTAATTGA, for which the binding signal came to 0.246 E-score.

With AGCTAGAT, the binding signal is 0.215 E-score.

With AAATTATT, the binding signal was 0.296 E-score.

As for CAAATATC, the binding signal is 0.285 E-score.

With AATTTGGT, the binding signal turned out to be 0.177 E-score.

On to GCGACTGA, for which the binding signal was determined as 0.0748 E-score.

On to GATATGTA, for which the binding signal was 0.296 E-score.

In the case of AGGAATGC, the binding signal is -0.0829 E-score.

Regarding ATTTACAC, the binding signal worked out at 0.23 E-score.

As for GGGTTGCA, the binding signal is -0.161 E-score.

For the sequence CTGGCTCA, the binding signal was 0.0475 E-score.

Regarding CCGGTCGA, the binding signal was determined as -0.102 E-score.

ATAAATAC: the binding signal was 0.276 E-score.

For the sequence AGTTCTAC, the binding signal turned out to be 0.383 E-score.

In the case of CACGTATA, the binding signal was 0.243 E-score.

With CCTCGGTA, the binding signal turned out to be 0.0273 E-score.

Regarding AGCTGGGG, the binding signal amounted to -0.188 E-score.

Turning to AATCAATA, the binding signal was found to be 0.296 E-score.

With TACGAGAA, the binding signal worked out at 0.113 E-score.

On to ATTATTAC, for which the binding signal was determined as 0.382 E-score.

Consider ATACTCTC, for which the binding signal is -0.0829 E-score.

In the case of GATGTACA, the binding signal came out at 0.282 E-score.

In the case of GTCGCTAA, the binding signal was determined as 0.16 E-score.
